{"source": "paper PMC4552634", "about": "“A New Set of Chemical Starting Points with Plasmodium falciparum Transmission-Blocking Potential for Antimalarial Drug Discovery” (PLoS ONE, 2015)", "note": "The campaign covered roughly 13,000 compounds. About 3,200 (25%) showed an effect of 50% or more. The list shows a part of the results."}
{"system": "P. falciparum stage V gametocytes", "design": "BacTiter-Glo ATP luminescence viability of purified stage V gametocytes in 384-well plates, per cent inhibition versus DMSO", "conditions": "48 h, 5 µM; inhibitor", "units": {"% Inhibition": "%"}}
{"molecule": "Cc1nc(-c2cccc(C(=O)Nc3cnc4ccccc4c3)c2)no1", "note": "[TCMDC-135810]", "% Inhibition": 8.288}
{"molecule": "O=C(c1cc(C(=O)Nc2ccccc2F)c(=O)n(-c2ccccc2F)c1)c1cc(Cl)ccc1O", "note": "[TCMDC-123625]", "% Inhibition": 90.03}
{"molecule": "Cc1cc(N(C)C)nc(Nc2ccc(NC(=O)c3c(F)cccc3Cl)cc2)n1", "note": "[TCMDC-124976]", "% Inhibition": 3.565}
{"molecule": "COc1cc(NCCCCCNc2cc(Cl)nc3ccccc23)nc2ccccc12", "note": "[TCMDC-139303]", "% Inhibition": -22.5}
{"molecule": "CN1CCC(Oc2cc(CN3CC[C@H](NC(=O)c4ccc(Cl)c(Cl)c4)C3)ccc2I)C1", "note": "(stereo partly drawn) [TCMDC-140266]", "% Inhibition": 15.84}
{"molecule": "O=C(c1ccccc1[N+](=O)[O-])N(Cc1ccccc1)c1ccccn1", "note": "[TCMDC-125748]", "% Inhibition": 16.59}
{"molecule": "Nc1nc(N)c2c3c(cnc2n1)CCCC3", "note": "[TCMDC-137925]", "% Inhibition": 38.2}
{"molecule": "CS(=O)(=O)CCNCc1nc(-c2ccc3ncnc(Nc4ccc(OCc5ccccc5)c(Cl)c4)c3c2)cs1", "note": "[TCMDC-138497]", "% Inhibition": -10.86}
{"molecule": "Cn1nc(C(F)(F)F)cc1-c1ccc(C(=O)NC2CCC(CN3CCC(c4c[nH]c5ccccc45)CC3)CC2)s1", "note": "(stereo not shown) [TCMDC-140355]", "% Inhibition": 118.2}
{"molecule": "O=C(Cc1cccs1)NCC(c1ccccc1Cl)c1c[nH]c2ccccc12", "note": "(stereo not shown) [TCMDC-125062]", "% Inhibition": 59.09}
{"molecule": "O=C(/C=C/c1ccc(Cl)c(Cl)c1)NCCCCCN1CCC(CCNC(=O)C2(c3ccc(Cl)cc3)CC2)CC1", "note": "[TCMDC-140000]", "% Inhibition": 67.34}
{"molecule": "CC(=NNC(N)=O)C1=C(O)C(c2ccccc2)N(C2CCCCC2)C1=O", "note": "(stereo not drawn) [TCMDC-131672]", "% Inhibition": -9.176}
{"molecule": "O=C(CCCCCCc1ccccc1)Nc1ccc2nc3c(c(NCc4ccccc4)c2c1)CCCC3", "note": "[TCMDC-139063]", "% Inhibition": 91.52}
{"molecule": "CC(C)OC(=O)c1ccc(NC(=O)N[C@@H](Cc2ccc(O)cc2)C(=O)NC2CC3CCC(C2)N3Cc2ccccc2)cc1", "note": "(stereo partly shown) [TCMDC-136164]", "% Inhibition": 71.31}
{"molecule": "O=C(Nc1cccc(CN2CCCN(Cc3ccc(O)cc3)CC2)c1)c1cccc(Cl)c1", "note": "[TCMDC-141817]", "% Inhibition": -7.519}
{"molecule": "Cc1cc(NCc2ccccc2)nc2cc(O)ccc12", "note": "[TCMDC-125297]", "% Inhibition": 15.33}
{"molecule": "Cc1c(C)n(Cc2ccccc2)c2ncnc(OC3CCN(CC(=O)NCC4CC4)CC3)c12", "note": "[TCMDC-125326]", "% Inhibition": -12.47}
{"molecule": "Cc1cccc2[nH]c(-c3cccc(-c4cccc(NC(=O)Nc5ccc(Cl)cc5)c4)c3)nc12", "note": "[TCMDC-133179]", "% Inhibition": -25.81}
{"molecule": "Cn1nc(-c2cccc(CNCc3ccccc3)c2)c2cnc(NC3CCCC3)nc21", "note": "[TCMDC-134839]", "% Inhibition": -3.994}
{"molecule": "O=C(NCc1ccccc1)Nc1ccc(-c2ccc(-c3nc4ccc(C(F)(F)F)cc4[nH]3)cc2)cc1", "note": "[TCMDC-133157]", "% Inhibition": -8.983}
{"molecule": "CN1CCN(CCCN(Cc2cccc(-c3ccc(CNCCc4ccccc4)cc3)c2)C(=O)Nc2ccccc2)CC1", "note": "[TCMDC-140595]", "% Inhibition": 97.36}
{"molecule": "Cc1ccc(OCCCCONC(=O)c2ccccc2)cc1", "note": "[TCMDC-131756]", "% Inhibition": 2.332}
{"molecule": "CN(Cc1ccccc1)C(=O)CCNS(=O)(=O)c1cc(Br)cnc1N", "note": "[TCMDC-125445]", "% Inhibition": 18.91}
{"molecule": "CC1(C)N=C(N)N=C(N)N1c1cccc(Cl)c1", "note": "[TCMDC-123960]", "% Inhibition": 45.27}
{"molecule": "FC(F)(F)c1ccc2[nH]c(-c3ccc(-c4ccc(CN5CCN(c6cnccn6)CC5)cc4)cc3)nc2c1.O=C(O)C(F)(F)F", "note": "[TCMDC-132678]", "% Inhibition": -10.34}
{"molecule": "O=C(C=Cc1ccc(-c2nc3ccccc3[nH]2)cc1)NC1CCN(Cc2ccccc2)CC1", "note": "[TCMDC-140400]", "% Inhibition": -89.03}
{"molecule": "CC(C)(C)c1cc(CN2CCN(Cc3ccccc3)CC2)cc(C(C)(C)C)c1O", "note": "[TCMDC-125537]", "% Inhibition": -7.705}
{"molecule": "COc1ccccc1CCNC(=O)c1cnc(N2CCN(c3ccncc3)CC2)c(Cl)c1", "note": "[TCMDC-134595]", "% Inhibition": 89.83}
{"molecule": "Cc1ccc(-c2csc(C)n2)c(C)c1", "note": "[TCMDC-125751]", "% Inhibition": 2.132}
{"molecule": "O=C(Nc1ccc(F)cc1)c1ccc(C(=O)NC2CCN(CC3CCCCC3)CC2)cc1", "note": "[TCMDC-136749]", "% Inhibition": -13.8}
{"molecule": "Oc1ccc(CN2CCN(CCOC(c3ccccc3)c3ccc(Cl)cc3)CC2)cc1Cl", "note": "(stereo not drawn) [TCMDC-135689]", "% Inhibition": 3.239}
{"molecule": "CN(CCO)Cc1cccc(-c2ccc(NC(=O)c3cccc(C#N)c3)cc2)c1", "note": "[TCMDC-132671]", "% Inhibition": -45.65}
{"molecule": "COc1ccc(CNCc2cccc(-c3cccc(-c4nc5ccc(F)cc5[nH]4)c3)c2)cc1", "note": "[TCMDC-132717]", "% Inhibition": -45.78}
{"molecule": "COc1cc2ncnc(NCCc3ccccc3Cl)c2cc1OC", "note": "[TCMDC-139495]", "% Inhibition": 5.438}
{"molecule": "COc1ccc2c(c1)CCCC2C(C)NCC(O)c1cccc(C(F)(F)F)c1", "note": "(stereo not drawn) [TCMDC-131535]", "% Inhibition": -11.59}
{"molecule": "Cc1cc(Nc2cccc(C#N)c2)nc(Nc2ccccc2C)n1", "note": "[TCMDC-133471]", "% Inhibition": -8.734}
{"molecule": "O=C(CSc1nc(-c2ccccc2Cl)ns1)Nc1ccc2c(c1)OCO2", "note": "[TCMDC-124546]", "% Inhibition": 53.36}
{"molecule": "CC(C)C(NC(=O)c1c(F)cccc1F)C(=O)Nc1ccc(Cc2nc3ccccc3s2)cc1", "note": "(stereo not shown) [TCMDC-125462]", "% Inhibition": -3.098}
{"molecule": "CC(C)(C)c1ccc(O)c(CNC2CCCCC2)c1", "note": "[TCMDC-125856]", "% Inhibition": 17.68}
{"molecule": "O=C(Nc1cccc(CN2CCCN(Cc3ccc(O)cc3)CC2)c1)c1ccc(Cl)c(Cl)c1", "note": "[TCMDC-141834]", "% Inhibition": -18.14}
{"molecule": "O=C(Nc1ccc(F)cc1)NC1CCN(CCCCCNC(=O)C2CC2c2ccc(Cl)c(Cl)c2)CC1", "note": "(stereo not shown) [TCMDC-136249]", "% Inhibition": 82.82}
{"molecule": "O=C(NC(Nc1ccc([N+](=O)[O-])cc1)C(Cl)(Cl)Cl)c1cccc(Cl)c1", "note": "(stereo not shown) [TCMDC-124129]", "% Inhibition": 26.63}
{"molecule": "Cc1cccc2[nH]c(-c3cccc(-c4cccc(NC(=O)Nc5ccc(Cl)c(Cl)c5)c4)c3)nc12", "note": "[TCMDC-133277]", "% Inhibition": -37.89}
{"molecule": "CC(C)(C)C(=O)N1CCN(c2ccc([N+](=O)[O-])c(NC3CC3)c2)CC1", "note": "[TCMDC-123687]", "% Inhibition": 84.84}
{"molecule": "CN(Cc1cc(C(F)(F)F)cc(C(F)(F)F)c1)C(=O)C(Cc1ccc(F)cc1)C1CCCNC1", "note": "(stereo not drawn) [TCMDC-138909]", "% Inhibition": 92.9}
{"molecule": "Cc1ccc(NC(=O)c2cccc(CN3CCCN(Cc4cccc(O)c4)CC3)c2)cc1F", "note": "[TCMDC-135959]", "% Inhibition": -11.31}
{"molecule": "NC1CCN(Cc2cccc(-c3ccc(-c4nc5ccc(C(F)(F)F)cc5[nH]4)cc3)c2)C1", "note": "(stereo not shown) [TCMDC-133837]", "% Inhibition": 42.56}
{"molecule": "CCc1c(CCNCCCCCCNCc2ccc3c(c2CC)OCO3)ccc(OC)c1OC", "note": "[TCMDC-132068]", "% Inhibition": 92.52}
{"molecule": "N[C@@H](CCNC1CCN(c2cccc(C(F)(F)F)c2)CC1)Cc1ccc(F)c(F)c1", "note": "[TCMDC-132301]", "% Inhibition": 119.6}
{"molecule": "Cn1cnc2c(SCc3ccc(OCc4ccccc4)cc3)ncnc21", "note": "[TCMDC-136496]", "% Inhibition": -19.47}
{"molecule": "COc1ccc2ccccc2c1CNCCCCCCNCc1c(OC)ccc2ccccc12", "note": "[TCMDC-137915]", "% Inhibition": 112.9}
{"molecule": "CCCCCCOc1ccccc1C(=O)NCCOc1ccc(Cl)cc1", "note": "[TCMDC-124012]", "% Inhibition": -9.249}
{"molecule": "Fc1c(CNCC2CCN(CC3CCCCC3)CC2)cccc1C(F)(F)F", "note": "[TCMDC-141348]", "% Inhibition": 4.763}
{"molecule": "CC(C)Sc1nc2c(c(=O)n1CCc1ccccc1)C1(CCCCC1)Cc1ccccc1-2", "note": "[TCMDC-123894]", "% Inhibition": -24.8}
{"molecule": "O=C(c1ccc(Br)o1)N1N=C(c2cccs2)CC1c1ccc(Br)cc1", "note": "(stereo not drawn) [TCMDC-125623]", "% Inhibition": 10.04}
{"molecule": "COc1cccc2sc(Nc3nc(-c4ccccn4)cs3)nc12", "note": "[TCMDC-125543]", "% Inhibition": 33.34}
{"molecule": "COc1ccc(NC(=O)Nc2ccc(-c3ccncc3)c(C(F)(F)F)c2)cc1N1CCN(C)CC1", "note": "[TCMDC-139213]", "% Inhibition": -9.659}
{"molecule": "CCOc1ccccc1NC(=O)Nc1ccc2c(c1)CCN(C1CCC1)CC2", "note": "[TCMDC-135951]", "% Inhibition": 31.77}
{"molecule": "Cc1nc(-c2cccc(C(=O)NC3CCC(CCN4CCc5ccc(-c6cccnc6)cc5CC4)CC3)c2)no1", "note": "(stereo not drawn) [TCMDC-140228]", "% Inhibition": -46.69}
{"molecule": "Cc1c(CNCCCNc2nc3ccccc3[nH]2)[nH]c2cc(Cl)cc(Cl)c12", "note": "[TCMDC-139964]", "% Inhibition": 2.559}
{"molecule": "O=C(Nc1ccc2c(c1)OCCO2)c1cc(-c2cccnc2)nc2ccc(Cl)cc12", "note": "[TCMDC-124362]", "% Inhibition": -23.33}
{"molecule": "COCCNCc1ccc(-c2ccc3c(Nc4ccc(Cl)cc4F)ccnc3c2)o1", "note": "[TCMDC-138390]", "% Inhibition": 17.71}
{"molecule": "O=C(Nc1ccc(CCNCCCc2ccccc2)cc1)Nc1ccc(Cl)c(Cl)c1", "note": "[TCMDC-140703]", "% Inhibition": 18.38}
{"molecule": "O=C(NC1CCC(CCN2Cc3cccc(F)c3C2)CC1)c1cccc(-c2cccnc2)c1", "note": "(stereo not shown) [TCMDC-139623]", "% Inhibition": -21.05}
{"molecule": "CC(C)CN1CCN(CCNc2c3ccccc3nc3ccccc23)CC1", "note": "[TCMDC-138008]", "% Inhibition": 92.54}
{"molecule": "Clc1cc(Nc2ccnc3ccc(Br)cc23)ccc1Oc1ccc(Cl)c2ccccc12", "note": "[TCMDC-123834]", "% Inhibition": -13.4}
{"molecule": "CC(C)Sc1nncc(-c2cnnc(SC(C)C)n2)n1", "note": "[TCMDC-123740]", "% Inhibition": 3.174}
{"molecule": "Cc1cc(N[C@@H](Cc2ccccc2)C(=O)NC2CCCC2)nc(NCCCOC(C)C)n1", "note": "[TCMDC-134821]", "% Inhibition": 40.66}
{"molecule": "O=c1cc(NCC2(CNCc3cn(Cc4ccccc4)c4ccccc34)CCCCC2)[nH]c2ccccc12", "note": "[TCMDC-140540]", "% Inhibition": -59.9}
{"molecule": "COc1cc2c(cc1OC)C(C(=O)Nc1ccc(C(F)(F)F)cc1)C(c1cccs1)N(C)C2=O", "note": "(stereo not drawn) [TCMDC-123797]", "% Inhibition": 62.6}
